Screens deposited in PubChem BioAssay by Johns Hopkins Ion Channel Center.
The list is not random: actives were taken first. Their share in the collection is about 1.6%.
KCNQ2 block: inhibitors of rat KCNQ2 potassium channel; O88943; CHO-K1 KCNQ2, FluxOR thallium flux, 20 min; active compounds read low; B-score at 10 µM; hit rate 1.1% among 310,000; AID 2156;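 active = fluorescence ratio B-score at most minus 3 library SDs, with starting brightness B-score within 2 library SDs, cut at about -5.5 in these data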
KCNQ2 enhance: enhances the rat KCNQ2 potassium channel. O88943. CHO-K1 KCNQ2, FluxOR thallium flux fluorescence; active compounds read high. B-score at 10 µM. hit rate 0.54% among 310,000;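 active = fluorescence ratio B-score at least 3 SD of library B-scores, with initial fluorescence B-score within 3 of them, cut at about 5.3 in these data; same plate scores as AID 2156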;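 also: B-score of peak minus minimum over baseline fluorescence ratio after K+ and Tl+ stimulus; positive B-score means potentiation of KCNQ2 with more thallium influx and brighter signal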
Each line names hits and unclear results; the compound was inactive in the other large screens.

CCOc1ccc(S(=O)(=O)NCCC(=O)N(CC)CC(=O)Nc2c(F)cccc2F)cc1	none (no result: KCNQ2 enhance)
CC1CCc2sc(C(=O)NN=C3CCC(c4ccccc4)CC3)cc2C1 (configuration not stated)	none
Cc1cccc(NC(=O)CCCc2ccccc2)c1	none (no result: KCNQ2 enhance)
COC(=O)C1=C(C)NC(C)=C(C(=O)O[C@@H]2CCCN(Cc3ccccc3)C2)[C@@H]1c1cccc([N+](=O)[O-])c1	KCNQ2 block -5.78
Cc1cc(C)cc(NC(=O)c2cccn2-c2ncc(C(F)(F)F)cc2Cl)c1	KCNQ2 block -7.2
O=C(CCC1CCCN(Cc2ccc3c(c2)CCO3)C1)NCc1ccc(F)c(F)c1 (configuration not stated)	none (no result: KCNQ2 enhance)
CCCOc1cccc(-c2cc(C(=O)NN)c3ccccc3n2)c1	none
O=C(C1COc2ccccc2O1)N1CCN(Cc2ccc(Br)cc2F)CC1 (configuration not stated)	none (no result: KCNQ2 enhance)
O=C(Nc1cccc(F)c1)N1CC=C(c2ccc(Cl)cc2)CC1	KCNQ2 block -6.58
COc1cc(/C=C(/C(=O)c2cccs2)c2nc3ccccc3[nH]2)ccc1O	KCNQ2 block -7.63
CC1=NN(C(N)=S)C(=O)C1N=Nc1c(C)n(C)n(-c2ccccc2)c1=O (configuration not stated)	none (no result: KCNQ2 enhance)
Cc1noc(C)c1CSCC(=O)Nc1nc2ccc(F)cc2s1	none (no result: KCNQ2 enhance)
Cc1ccc2c(c1)N(Cc1ccc3c(c1)OCO3)C(=O)C(C)O2 (configuration not stated)	none (no result: KCNQ2 enhance)
O=C(NNc1ccc([N+](=O)[O-])cc1)C1CC1c1ccccc1 (configuration not stated)	KCNQ2 enhance 6.3
O=C(Cn1sc2ccccc2c1=O)N1CCN(C(=O)c2ccco2)CC1	none
COc1cccc(NC(=O)c2cccc(C(=O)Nc3cccc(OC)c3)c2)c1	none
CS(=O)(=O)c1ccc(C(=O)NC(Cc2ccccc2)c2ccccc2)cc1 (configuration not stated)	none (no result: KCNQ2 enhance)
CC(C)CC(C(=O)NC(C)(C)C)N(Cc1ccccc1Cl)C(=O)c1snc(C(N)=O)c1N (configuration not stated)	none (no result: KCNQ2 enhance)
Cc1cccc(CC(=O)NC2CCN(C)CC2)c1	none (no result: KCNQ2 enhance)
CC(C)(C)C(=O)Nc1ccccc1C(=O)NCc1cccnc1	none
Brc1ccc(NC(c2ccccc2)c2ccncc2)cc1 (configuration not stated)	none (no result: KCNQ2 enhance)
CC1(C)CN=C(N(Cc2ccccc2)C(=O)Nc2ccccc2)S1	KCNQ2 block -6.4
c1ccc(CNc2ncnc3ccccc23)cc1	none
CCn1nc(C(=O)OCC(=O)NC(C)C)c2ccccc2c1=O	none (no result: KCNQ2 enhance)
CCOc1ccccc1C(=O)NC(C(=O)NCc1ccccc1OC)C(C)C (configuration not stated)	KCNQ2 block -6.23
O=S(=O)(c1ccc(OC(F)(F)F)cc1)N1CCCC(c2ccccc2)C1 (configuration not stated)	KCNQ2 block -5.7
O=Cc1[nH]c2ccccc2c1N(C(=O)CCl)c1ccc([N+](=O)[O-])cc1	KCNQ2 block -12
COc1ccc(CCNC(=O)c2cc(C(=O)c3cc(Cl)ccc3O)cn(CCc3ccc(OC)cc3)c2=O)cc1	none (no result: KCNQ2 enhance)
CC(C)(C)NC(=O)COC(=O)c1ccc(Cl)cc1O	none (no result: KCNQ2 enhance)
CC(=O)N1CCOc2ccc(S(=O)(=O)NCc3ccccc3Cl)cc21	none (no result: KCNQ2 enhance)
CC(C)CC(NC(=O)OC(C)(C)C)C(=O)O (configuration not stated)	none (no result: KCNQ2 enhance)
FC(F)(F)c1cccc(Oc2nc(-c3ccccc3)nnc2C(F)(F)F)c1	none (no result: KCNQ2 enhance)
O=C(Nc1cccnc1)c1cc(-c2ccc(Br)cc2)nc2ccccc12	KCNQ2 block -6.3
COCCN1CCN(C(=O)c2cc(COc3ccc(F)cc3F)on2)CC1	none (no result: KCNQ2 enhance)
CN(/N=C/c1cc(Br)cc(Br)c1O)c1ccccc1	none (no result: KCNQ2 enhance)
COc1cc(N/N=C(\C)c2ccc(N)cc2)nc(-c2ccccc2)n1	KCNQ2 block -6.8
COc1ccc(-c2nc(CS(=O)(=O)CC(=O)NCc3ccccc3Br)c(C)o2)cc1	KCNQ2 block -7.8
Cc1nc(NC(=O)C23CC4CC(CC(C4)C2)C3)sc1Cc1ccc2c(c1)OCO2	KCNQ2 enhance 21
O=c1c2ccccc2c(-c2ccccc2)nn1Cc1c(Cl)cccc1Cl	KCNQ2 block -5.82
CC(=O)OCC1=C(C(=O)O)N2C(=O)C(NC(=O)CCn3nc(C(F)(F)F)c(Br)c3C3CC3)C2SC1 (configuration not stated)	none
CCc1nc(N(CC)CC)c2oc3ccccc3c2n1	none (no result: KCNQ2 enhance)
CCC(C(=O)NCc1ccco1)N(C(=O)CNS(=O)(=O)c1ccccc1)c1ccc(OC)cc1 (configuration not stated)	KCNQ2 block -5.8
COc1ccc(/C=C/c2nc(-c3ccccc3O)n[nH]2)cc1OC	KCNQ2 enhance 10
S=c1[nH]nc(-c2cc3c(s2)-c2ccccc2CC3)o1	KCNQ2 enhance 16
CC(=O)c1cccc(NC(=O)NCc2ccc3c(c2)OCO3)c1	none
Cc1ccc(C)c(NC(=O)c2ccccc2O)c1	none
O=[N+]([O-])c1cnc(Sc2ccncn2)s1	none (no result: KCNQ2 enhance)
CCOc1ccccc1N(CC(=O)Nc1ccccc1F)S(=O)(=O)c1ccccc1	none (no result: KCNQ2 enhance)
COc1ccc(C(CNC(=O)CSc2ccc(Br)cc2)N2CCOCC2)cc1 (configuration not stated)	none
O=C(CNC(=O)c1ccc(F)cc1)Nc1ccccc1C(F)(F)F	none
CC(C)CNC(=S)N1CCN(C(c2ccccc2)c2ccccc2)CC1	KCNQ2 block -5.9
COCCN(C(=O)c1ccccc1)c1nc(-c2ccc(OC)cc2)cs1	none (no result: KCNQ2 enhance)
COc1ccc(-n2c(SCC(=O)Nc3cc(C(=O)O)ccc3C)nc3ccccc3c2=O)cc1Cl	none
O=C(CCc1ccccc1)Nc1ccc(NC(=O)c2ccco2)cc1	none
O=C(N/N=C/c1cccc([N+](=O)[O-])c1)C1CC1c1ccccc1 (configuration not stated)	KCNQ2 enhance 15
CC(C)(C)c1ccc(-c2cc(C(=O)NNC(=O)Nc3ccccc3)c3ccccc3n2)cc1	none (no result: KCNQ2 enhance)
Cc1ccc(S(=O)(=O)N[C@H](C(=O)N2CCC(C(=O)N[C@@H](CCC(N)=O)C(=O)O)CC2)C(C)C)cc1	none (no result: KCNQ2 enhance)
CCOc1cc(C(=O)CSc2nnc(CNc3ccc(Cl)cc3)o2)ccc1NC(=O)CC	KCNQ2 enhance 6.2
CC(C)CSC1=NSC2=NC(=O)/C(=C\c3cccs3)C(=N)N12	KCNQ2 enhance 7.36
O=C(CSc1nc2sccc2c(=O)[nH]1)N1CCN(c2ccccc2)CC1	none (no result: KCNQ2 enhance)
NC(=O)c1ccc(NC(=O)CS(=O)(=O)c2cn(CC(=O)N3CCCCC3)c3ccccc23)cc1	none (no result: KCNQ2 enhance)
COc1ccccc1N1CCN(c2ccc3cc(S(=O)(=O)N4CCCCC4)ccc3n2)CC1	KCNQ2 block -5.6
CC(NC(=O)c1cccs1)c1nnc(SCc2ccc(Cl)cc2Cl)n1C (configuration not stated)	none
CCc1ccccc1Nc1nc(N)nc(CSCC(=O)Nc2ccc(C)c(C)c2)n1	KCNQ2 enhance 19.4
COc1ccccc1C(=O)Nc1ccc(N2CCCCC2)cc1	none (no result: KCNQ2 enhance)
Cc1nc(C)n(C(Oc2ccc(Cl)cc2Cl)C(=O)C(C)(C)C)n1 (configuration not stated)	none (no result: KCNQ2 enhance)
Cc1ccc(NC(=O)C2Cc3ccccc3CN2C(=O)c2ccccc2)cc1Cl (configuration not stated)	KCNQ2 block -6.08
c1ccc(-n2cnnc2SCc2cn3ccsc3n2)cc1	none (no result: KCNQ2 enhance)
CC(CC(=O)NC(C)c1ccc2c(c1)OCCO2)c1ccccc1 (configuration not stated)	KCNQ2 enhance 9.3
CCCn1c2ccccc2c2cnn(CC(=O)N(CC)CC)c(=O)c21	none (no result: KCNQ2 enhance)
